Granule exo inh – blocks lytic granule exocytosis; AID 651702; 360,000 compounds, 0.66% hits; TALL-104 LAMP-1 surface exposure, flow cytometry; cells stimulated with thapsigargin and PMA; inhibition, % at 10 µM;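 active means inhibition above about 55%, limit read from the data; inconclusive means no clear call, values can overlap the other calls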
ABCB6 inh MLPCN – blocks the human ABCB6 transporter; Q9NP58; K562-ABCB6 porphyrin accumulation, flow cytometry, 1 h; hits give low values; fluorescence ratio to DMSO, % at 10 µM; 360,000 compounds, 0.19% hits; AID 602162;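 active means fluorescence ratio to DMSO below 75%, the collection mean minus 3 SD; inconclusive means too few cells collected in the well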;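 further: signal is porphyrin accumulated inside mitochondria; 100% equals median channel fluorescence of DMSO control wells; lower ratio means ABCB6 inhibition with less porphyrin fluorescence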
Target sequence (Q9NP58 whole entry, looked up): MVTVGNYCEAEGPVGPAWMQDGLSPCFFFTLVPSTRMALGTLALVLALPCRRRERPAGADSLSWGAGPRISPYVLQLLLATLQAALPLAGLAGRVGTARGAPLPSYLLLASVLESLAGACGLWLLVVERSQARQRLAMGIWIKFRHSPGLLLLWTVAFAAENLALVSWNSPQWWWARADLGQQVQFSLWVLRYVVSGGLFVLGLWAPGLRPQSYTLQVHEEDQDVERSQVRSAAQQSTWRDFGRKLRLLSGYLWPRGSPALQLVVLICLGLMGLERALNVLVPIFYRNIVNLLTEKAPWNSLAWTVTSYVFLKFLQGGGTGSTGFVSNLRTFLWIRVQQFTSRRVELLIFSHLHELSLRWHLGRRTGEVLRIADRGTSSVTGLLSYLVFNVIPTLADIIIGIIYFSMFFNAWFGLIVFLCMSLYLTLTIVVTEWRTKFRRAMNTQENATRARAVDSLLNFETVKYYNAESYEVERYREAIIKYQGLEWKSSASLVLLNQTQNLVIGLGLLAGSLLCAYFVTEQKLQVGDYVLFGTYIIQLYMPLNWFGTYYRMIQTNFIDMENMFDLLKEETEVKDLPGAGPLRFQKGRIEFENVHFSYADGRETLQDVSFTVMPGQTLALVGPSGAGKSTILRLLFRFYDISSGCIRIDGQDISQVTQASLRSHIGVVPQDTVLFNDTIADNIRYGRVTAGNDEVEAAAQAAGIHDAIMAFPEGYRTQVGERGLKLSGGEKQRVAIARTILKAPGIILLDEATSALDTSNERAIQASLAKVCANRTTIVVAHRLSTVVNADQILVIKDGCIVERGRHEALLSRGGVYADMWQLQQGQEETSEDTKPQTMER
Myeloid diff MLP – compounds promoting myeloid differentiation | ER-HoxA9 myeloid progenitors, lysozyme-GFP differentiation, flow cytometry | calls only at 10 µM | 360,000 compounds, 1% hits | AID 624256;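 active means normalized GFP-positive differentiation at or above the plate's own cutoff, the solvent-only control mean plus 3 SD; inconclusive means no clear call, values can overlap the other calls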;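 further: cells exposed to compound for four days before flow analysis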
Myeloid diff – compounds promoting myeloid differentiation; shares compounds with Myeloid diff MLP; ER-HoxA9 myeloid progenitors, GFP/Mac1 double-positive flow; calls only; 2,300 compounds, 2% hits; AID 651706;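 active means share of green or green-and-red cells above 9 and 9% in run 1 or 4 and 3% in run 2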
GFP autofluor – flagged as fluorescent in myeloid differentiation counter-screen. AID 651707. 2,300 compounds, 7.4% hits. shares compounds with Myeloid diff MLP. fluorescence response, % (no concentration beside the values). ER-HoxA9 myeloid progenitors, no estrogen, GFP autofluorescence flow cytometry; vehicle wells 0%, positive control 100%;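 active means over 5% cells positive for green fluorescent reporter, or over 2% positive for both it and APC stain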;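 further: range taken on the double positive population between DMSO and positive control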
Starred values were filed as active, the others as inactive; i = inactive; ? = inconclusive; · = no result given; + = active, no number. Hits are enriched below; roughly 1.8% of the tested compounds scored in any of these assays.

SMILES | Granule exo inh | ABCB6 inh MLPCN | Myeloid diff MLP | Myeloid diff | GFP autofluor
CC(C)(C)c1nnc(NC(=O)Nc2ccc(Cl)cc2)s1 | -0.4 | 96.0 | + | i | 0.3
O=C(c1ccc(Cl)c(S(=O)(=O)N2CCOCC2)c1)N1CCN(c2ccccc2)CC1 | -1.4 | 94.0 | i | · | ·
O=C(OCc1ccccc1)N1CCOCCOCCN(C(=O)OCc2ccccc2)CCOCCOCC1 | -3.8 | 95.0 | + | i | 0.0
O=C(Nc1ccc(F)cc1)c1nn(-c2ccccc2)c(=O)cc1Cl | 5.7 | 100.0 | ? | · | ·
NC(=O)NNC1=Nc2cccc3cccc1c23 | 0.7 | 101.0 | i | i | 0.0
CCCC/C=C/C(NC(=O)c1ccc(-c2ccccc2)cc1)c1ccccc1 (stereo unspecified) | 5.6 | 93.0 | i | · | ·
O=C1C(=Cc2ccco2)CCCC1=Cc1ccco1 | 6.1 | 142.0 | i | i | 18.9*
COc1ccc(NC(=O)Nc2nnc(C(C)(C)C)s2)cc1 | -11.1 | 97.0 | ? | · | ·
CCN(CC)c1ccc(C=NNc2ccc([N+](=O)[O-])cn2)cc1 | -3.1 | 345.0 | + | i | 12.9*
CCOC(=O)N1CCN(c2ccc(Cl)c(Cl)c2)CC1 | 3.6 | 103.0 | + | i | 0.3
O=C(Nn1cnnc1)c1cc2c(s1)CCCC2 | 3.1 | 106.0 | i | · | ·
CCN(CC)C(=O)CCn1nc(-c2ccc(C)cc2)c2ccccc2c1=O | 17.4 | 93.0 | i | · | ·
NC(Cc1ccccc1)c1csc(Nc2ccc(C(=O)c3ccccc3)cc2)n1 (stereo unspecified) | 11.2 | 93.0 | i | · | ·
COc1ccc(NC(=O)Nc2nnc(Cc3ccc(OC)c(OC)c3)s2)cc1 | -10.4 | 88.0 | i | · | ·
Cc1cccc(N=CC=C2OC(C)(C)C(C)(C)O2)c1 | -1.2 | 85.0 | + | i | 0.0
COc1ccc(NN=Nc2nc3c([nH]2)c(=O)n(C)c(=O)n3C)cc1 | 4.8 | 101.0 | i | · | ·
O=C(CN1C(=O)NC2(CCc3ccccc3C2)C1=O)NCc1ccco1 (stereo unspecified) | 4.4 | 100.0 | i | i | 0.0
Cc1ccc(NC(=O)CN(C)Cc2cc(=O)n3ccsc3n2)cc1 | 11.3 | 176.0 | i | i | 1.3
Cc1cc(C)c(S(=O)(=O)NC2CC(C)(C)NC(C)(C)C2)cc1C | -0.8 | 104.0 | + | i | 0.0
CCc1ccc2c(c1)cc(CN(C(=S)Nc1ccccc1C)C1CC1)c1nnnn12 | -0.6 | 91.0 | i | i | 0.0
CCCCCCCCN1C(=O)[C@H](CC(=O)N2CCCC2)C[C@@]2(C(=O)OC)CCCCC=C12 | 1.6 | 101.0 | ? | · | ·
O=C(COC(=O)c1cnccn1)c1ccc2ccccc2c1 | -1.6 | 102.0 | i | i | 0.3
CC(C)(C)c1ccc(S(=O)(=O)NC(=O)C2(C)CCN2C(=O)C2(c3ccccc3)CC2)cc1 (stereo unspecified) | -4.9 | 95.0 | i | · | ·
CC(=O)NCCNC(=O)C1(C)Cc2c(-c3ccc(NC(C)=O)cc3)ccnc2O1 (stereo unspecified) | 4.8 | 100.0 | i | · | ·
CCOC(=O)[C@H]1[C@H]2COc3cc(OC)ccc3[C@@H]2N2C(=O)CN(CCc3c[nH]c4ccccc34)C(=O)[C@@]12C | -4.0 | 100.0 | i | i | 0.4
SMILES | Granule exo inh | ABCB6 inh MLPCN | Myeloid diff MLP | Myeloid diff | GFP autofluor
Nc1ccc2nc(N)sc2c1 | 6.0 | 100.0 | i | · | ·
Cc1ccccc1-n1nnnc1SCC(=O)NCC1(N2CCOCC2)CCCCC1 | 6.3 | 95.0 | i | · | ·
COc1ccc(OC)c(NC(=O)C(C)OC(=O)c2cc3ccccc3[nH]2)c1 (stereo unspecified) | 0.6 | 98.0 | i | · | ·
COc1cccc(C(=O)COC(=O)C(C)N2C(=O)c3ccccc3C2=O)c1 (stereo unspecified) | -0.6 | 101.0 | i | i | 0.0
Cc1ccc(S(=O)(=O)CCSc2n[nH]c(=O)n2-c2ccccc2)cc1 | -0.4 | 97.0 | i | i | 0.0
Cc1ccc(/C=C2/C(=O)ON=C2c2ccccc2)o1 | 22.2 | 117.0 | i | · | ·
CC(=O)c1c(N2CCN(c3ccccn3)CC2)nc(=S)n(-c2ccccc2)c1C | -1.9 | 104.0 | i | · | ·
O=C(Nc1ccccc1Cl)C(Cl)C(=O)c1ccccc1 (stereo unspecified) | -2.6 | 103.0 | i | · | ·
COc1cc(C(=O)OCc2cccc(OC)c2OC)ccc1OCC(=O)N1CCOCC1 | -1.9 | 98.0 | i | · | ·

High-throughput results from PubChem BioAssay.
